The structures appear in SMILES notation. In all, about 310,000 compounds went through this assay and about 14,000 (4.5%) showed an effect of 50% or more. The effect is printed as a negative number. The entries come from a sample that favours strong results as a whole.
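Note: peak tail current of the secondary pulse compared with the same well before compound.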

Sequence of human ether-à-go-go-related gene (hERG) potassium channel (Q12809 whole entry, looked up): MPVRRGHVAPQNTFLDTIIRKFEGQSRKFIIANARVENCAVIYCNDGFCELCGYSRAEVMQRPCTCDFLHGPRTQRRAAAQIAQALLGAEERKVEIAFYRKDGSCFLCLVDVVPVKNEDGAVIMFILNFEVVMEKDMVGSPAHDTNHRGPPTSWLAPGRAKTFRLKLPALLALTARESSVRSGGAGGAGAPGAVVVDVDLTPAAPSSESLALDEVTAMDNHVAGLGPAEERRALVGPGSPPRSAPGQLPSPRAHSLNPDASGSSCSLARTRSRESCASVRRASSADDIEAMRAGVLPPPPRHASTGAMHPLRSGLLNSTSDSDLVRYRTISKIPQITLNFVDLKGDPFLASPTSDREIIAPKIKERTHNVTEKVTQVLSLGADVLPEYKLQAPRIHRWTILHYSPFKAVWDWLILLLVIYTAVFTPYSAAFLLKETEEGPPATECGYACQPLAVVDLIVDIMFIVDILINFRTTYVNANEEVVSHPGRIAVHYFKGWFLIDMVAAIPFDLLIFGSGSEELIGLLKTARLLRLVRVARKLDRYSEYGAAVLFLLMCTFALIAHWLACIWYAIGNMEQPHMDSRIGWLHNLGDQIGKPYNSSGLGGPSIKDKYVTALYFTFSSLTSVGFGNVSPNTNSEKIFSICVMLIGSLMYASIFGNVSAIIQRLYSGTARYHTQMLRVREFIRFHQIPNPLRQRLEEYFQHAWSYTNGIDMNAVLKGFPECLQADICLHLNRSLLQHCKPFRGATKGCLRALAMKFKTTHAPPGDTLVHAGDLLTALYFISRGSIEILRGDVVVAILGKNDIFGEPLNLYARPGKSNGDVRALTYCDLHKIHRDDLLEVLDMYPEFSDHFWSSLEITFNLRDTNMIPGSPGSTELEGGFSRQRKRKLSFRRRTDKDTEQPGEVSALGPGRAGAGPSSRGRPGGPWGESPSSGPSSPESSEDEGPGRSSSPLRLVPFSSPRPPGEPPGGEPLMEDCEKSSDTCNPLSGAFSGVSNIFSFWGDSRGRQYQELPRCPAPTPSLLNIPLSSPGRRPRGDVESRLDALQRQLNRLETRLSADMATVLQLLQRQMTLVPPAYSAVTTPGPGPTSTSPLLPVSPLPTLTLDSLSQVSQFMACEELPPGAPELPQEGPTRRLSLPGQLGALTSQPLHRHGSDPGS

This assay has as its target human ether-à-go-go-related gene (hERG) potassium channel (human, UniProt Q12809). Nature of the assay: primary screen, population patch clamp on CHO cells stably expressing hERG; higher = less effect of the substance.
For `OC(C#CCN1CCCC1)(c1ccccc1)c1ccccc1`, the “hERG current change (%, negative = inhibition) at 10uM” value is given as -28.8%.
Under `O=C(O)C(=O)O.OC(COCc1ccco1)CN1CCN(c2ccccc2)CC1` (stereo not drawn) stands -24.8%; under `Cc1ccc(OCC(O)CN2CCN(CC(O)COc3ccc(C)cc3)CC2)cc1` (stereo not drawn), -63.9%; under `CN1CCN(CC(=O)Nc2ccccc2Sc2ccccc2)CC1.O=C(O)C(=O)O`, -65.3%.
Consider `COCCNC(=O)CN(C(=O)CCC(=O)Nc1ccccn1)c1ccc(F)c(Cl)c1`, for which the “hERG current change (%, negative = inhibition) at 10uM” value amounted to 4.59%.
Turning to `O=C(c1ccco1)n1nc(-c2ccccc2)nc1SCc1ccccc1`, the “hERG current change (%, negative = inhibition) at 10uM” value is 3.93%.
Take `COc1cccc(NC(=O)CSc2nnc(-c3ccco3)c(-c3ccco3)n2)c1`: the “hERG current change (%, negative = inhibition) at 10uM” value is listed as -59.6%.
Under `COC(=O)c1ccc(CNC(=O)C2CCC(=O)N(Cc3cccc(F)c3)C2)cc1` (stereo not drawn) stands -12.7%.
Consider `O=C(O)C(=O)O.OC(CNCCc1ccc(Cl)cc1Cl)COc1ccccc1` (stereo not drawn), for which the “hERG current change (%, negative = inhibition) at 10uM” value is recorded as -25.7%.
Regarding `N#CCN1CCCC(C(N)=O)C1` (stereo not drawn), the “hERG current change (%, negative = inhibition) at 10uM” value is reported as 0.891%.
In the case of `O=C(CCC1CCN(Cc2ccccc2O)CC1)NC1CC1`, the “hERG current change (%, negative = inhibition) at 10uM” value is -23.7%.
Take `CCOc1ccc2nc(N3CCCC(C(=O)NCCCN4CCCCC4)C3)sc2c1` (stereo not drawn): the “hERG current change (%, negative = inhibition) at 10uM” value was -64.8%.
For the compound `COc1ccc(CN(C(=O)c2cc(=O)c3ccccc3o2)C2CCS(=O)(=O)C2)cc1` (stereo not drawn), the “hERG current change (%, negative = inhibition) at 10uM” value was -30.4%.
The result for `CN(C(=O)C1CCOC1)c1nnc(-c2cnccn2)s1` (stereo not drawn) reads 11.1%; that for `Cc1ccc(Oc2cc(NN3CCCCC3)c([N+](=O)[O-])cc2[N+](=O)[O-])c([N+](=O)[O-])c1`, -10.3%.
The result for `O=c1c2ccccc2nc(SCCN2CCCCC2)n1CCc1ccccc1` reads -71.7%; that for `COC(=O)c1ccc(C)c(NC(=O)CCc2ccc(OC)cc2)c1`, -3.01%.
As to `CCOc1ccc2nc(N3CCC(C(=O)NCCCN4CCOCC4)CC3)sc2c1`, the “hERG current change (%, negative = inhibition) at 10uM” value worked out at -17.7%.
Consider `COc1ccc(/C=N/Nc2nc(-c3ccc(Cl)cc3)cc(C(F)(F)F)n2)c(OC)c1`, for which the “hERG current change (%, negative = inhibition) at 10uM” value was 2.62%.
For the compound `CSc1ccc(C2NC(=O)c3c(sc4c3CCN(C)C4)N2)cc1` (stereo not drawn), the “hERG current change (%, negative = inhibition) at 10uM” value is listed as -60.6%.
Take `CC1CCN(CCCCOc2ccccc2F)CC1.O=C(O)C(=O)O`: the “hERG current change (%, negative = inhibition) at 10uM” value was -13.3%.
As for `COc1ccc(O)c(CN2CCCC(C(=O)Nc3cccc(-n4cccn4)c3)C2)c1` (stereo not drawn), the “hERG current change (%, negative = inhibition) at 10uM” value was -14.9%.
As to `O=[N+]([O-])c1ccc(Cc2nnc(-c3ccccc3Cl)o2)cc1`, the “hERG current change (%, negative = inhibition) at 10uM” value amounted to -15.5%.
The result for `CC1CCN(C(=O)c2ccc(-n3cnnn3)cc2)CC1` reads -72.1%; that for `O=C(OCC(=O)c1ccc[nH]1)c1ccc(Cl)nc1`, -5.61%.
The result for `COc1ccccc1N1CCN(C(=O)c2cccc3c(=O)c(C)c(-c4ccccc4)oc23)CC1` reads -31.2%; that for `CCCCCCCn1ccc(=N)cc1.I`, -14.7%.
The result for `COc1cc(/C=C/C(=O)OCC(=O)Nc2ccc(C)cc2[N+](=O)[O-])ccc1O` reads -20.5%; that for `OCC1(Cc2ccccc2)CCCN(Cc2ccc(-c3ccco3)cc2)C1` (stereo not drawn), -5.88%; that for `Cc1ccc(C2(CCN)CCOC(C(C)C)C2)cc1` (stereo not drawn), 17%.
As to `COc1ccc(-c2cnnc(N/N=C/C(C)=C/c3ccccc3)n2)cc1`, the “hERG current change (%, negative = inhibition) at 10uM” value turned out to be -9.57%.
Under `Cc1ccccc1C(=O)NC(=S)N(C)C1CCCCC1` stands 21.2%; under `COc1ccc(/C=C/C(=O)c2cccc(-n3cnnn3)c2)cc1O`, 13.5%; under `CC(=O)c1cccc(CN2CCN(CCC(C)C)C(CCO)C2)c1` (stereo not drawn), -29%.
Under `O=C(NCCCNC(=O)c1ccc(F)cc1)c1ccc(F)cc1` stands 7.81%; under `COCCCNC(=O)Cn1nc(-c2ccccc2OC)ccc1=O`, 18%; under `CCCOc1ccc2oc(=O)c3c(c2c1)CCCN3C(=O)CN1CCCC(C(=O)OCC)C1` (stereo not drawn), -65.5%.
Under `O=C(Nc1ccc(-c2cccc(F)c2)cc1)C1CCCN(Cc2ccccn2)C1` (stereo not drawn) stands -42.3%; under `COC(=O)Cn1cc(/C=C/c2cc[n+](C)cc2)c2ccccc21.[I-]`, 5.7%.
For the compound `CCOc1ccc(S(=O)(=O)n2cc(-c3ccccc3)c(N)n2)cc1`, the “hERG current change (%, negative = inhibition) at 10uM” value is reported as 5.5%.
The result for `COc1ccc(CCN(C)C(=S)Nc2ccc(SC(F)F)cc2)cc1OC` reads -74.7%; that for `O=C(C1CCCC1)N1CCC(CC2CC(c3ccc(Cl)cc3)=NO2)(C(=O)NCC2CCCCC2)CC1` (stereo not drawn), -24.1%; that for `O=C(/C=C/c1ccccc1)N1CCN(c2c(Cl)cccc2[N+](=O)[O-])CC1`, -20.8%.
Under `COc1ccc(OCC(=O)Nc2cccc(C(C)=O)c2)cc1` stands -7.29%.
Under `O=C1C2C3C=CC(C4CC34)C2C(=O)N1c1cccc2ccccc12` (stereo not drawn) stands -0.113%; under `Cc1cccc2sc(NC(=O)CN(C)S(=O)(=O)c3ccc(Br)s3)nc12`, -2.49%; under `CC(C)CN1C(=O)C(=O)N(CC(=O)c2ccc[nH]2)C1=O`, 1.48%.
On to `CCn1c(Cc2ccccc2)nnc1SCc1ccc([N+](=O)[O-])cc1`, for which the “hERG current change (%, negative = inhibition) at 10uM” value was -57.1%.
The result for `CO/N=C/C(C#N)=C/c1cc(C(=O)c2ccccc2)cn1C` reads 18.4%.
For the compound `CCOC(=O)CNc1c(-c2ccc(OC)cc2)nc2ccc(Cl)cn12`, the “hERG current change (%, negative = inhibition) at 10uM” value was -73.5%.
Under `Cc1cc(-c2csc(N)n2)c(C)n1CCc1ccccc1.Cl` stands -12.4%.

These data come from article PMC4336329 (PLoS ONE, 2015).
